NS1 inh – inhibitors of influenza NS1 protein function. Potency, µM (doses to about 46.1 µM), inactives show at the highest dose activity, positive = more growth. actives 0.4% (n = 270,000); calls by dose curve; further: potency means the concentration at half of the fitted maximal effect; actives are rising curves; nearly all actives have a fitted effect of over 50% in size
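Compounds were scored for reversing the slow growth caused by influenza A NS1 in S. cerevisiae, measured by optical density at 600 nm. Assay medium contained 2% galactose at pH 6.0; NS1-free yeast of the same strain were the positive control.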
Pf growth 96h – P. falciparum growth inhibition at 96 hour, primary screen for plastid delayed-death inhibitors; P. falciparum luciferase reporter growth, 96 h; Potency, µM (top dose mostly 28.7 µM), for the others: at the highest dose activity change, negative = inhibition, actives largely listed as inhibitors; actives 6.9% (n = 320,000); AID 504834; further: potency means the concentration at half of the fitted maximal effect; on the % scale 0 is the no-effect control and ±100 the full control effect
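Two-generation exposure (96 h) targets delayed-death phenotype. Reporter parasites carrying integrated firefly luciferase, in red cells at 2% hematocrit and 0.05% parasitemia final, kept at 37 C, 5% CO2; luminescence loss indicates inhibition.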
Pf growth 48h – inhibits P. falciparum growth in the first generation, 48 h. P. falciparum luciferase growth in erythrocytes, 48 h. actives 5.9% (n = 310,000). AID 504832. Potency, µM (highest dose often 28.7 µM), for the others: at the highest dose activity change, negative = inhibition, actives largely listed as inhibitors; further: potency means the concentration at half of the fitted maximal effect; on the % scale 0 is the no-effect control and ±100 the full control effect
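Parasite viability was followed by luminescence of a genomically integrated firefly luciferase. Cultures held 0.1% parasitemia at 2% hematocrit (final), incubated under 5% CO2 at 37 C.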
CHX counter – counter-screen hit for Shiga toxin inhibitors, cycloheximide | cell reporter, cycloheximide protein synthesis inhibition counterscreen | max response, % | actives 12% (n = 300,000) | AID 2314; in the data active means max response mostly above about 13%, no sharp cut-off; inactive means mostly below about 14%; further: read at 38.3 µM for the half of the compounds with a filed dose; 0% is about no effect
Shiga toxin inh – inhibitors of Shiga toxin in Vero cells; actives 9.2% (n = 290,000); inhibition, % at 38.7 µM; Vero cells, Shiga toxin protein synthesis inhibition reporter; in the data active means inhibition mostly above about 28%, no sharp cut-off; inactive means mostly below about 43%; further: 0% is about no effect
Giardia FBPA inh – blocks Giardia fructose-bisphosphate aldolase activity; purified Giardia FBPA; Potency, µM (titrated, usually from 59.6 µM), for inactives: at the highest dose activity, negative = inhibition, actives largely listed as inhibitors; actives 0.71% (n = 290,000); A8B2U2; further: potency means the concentration at half of the fitted maximal effect; on the % scale 0 is the no-effect control and ±100 the full control effect; nearly all actives have a fitted effect of over 55% in size
Target sequence (A8B2U2 whole entry, looked up): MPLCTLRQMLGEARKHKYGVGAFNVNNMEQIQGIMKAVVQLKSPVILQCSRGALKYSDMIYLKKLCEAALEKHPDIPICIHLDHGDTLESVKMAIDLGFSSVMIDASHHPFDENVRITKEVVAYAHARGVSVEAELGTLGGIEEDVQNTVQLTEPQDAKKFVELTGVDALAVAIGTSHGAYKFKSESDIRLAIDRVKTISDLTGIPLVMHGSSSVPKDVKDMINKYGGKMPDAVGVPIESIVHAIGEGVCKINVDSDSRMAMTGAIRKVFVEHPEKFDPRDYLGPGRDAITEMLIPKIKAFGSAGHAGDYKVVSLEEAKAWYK
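40 nM FBPA preincubated 10 min at RT with compound (up to 57.5 uM final), then substrate plus GAPDH/TPI/NAD/arsenate coupling and diaphorase/resazurin added. Fluorescence read after 20 min at RT, 525/598 nm.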
Active calls of the source: *; u = inconclusive; x = no result shown. Shown are actives, neighbours in structure and some others; about 21% of the full set was active somewhere. Unless noted, the call rests on the fitted dose curve; in most records, active means well fitted curve in the direction sought with a large enough effect; inconclusive means small, poorly fitted or top-dose-only effect, or another doubt; inactive means no such curve, though single readings can be large; an effect the other way counts as inactive or inconclusive.

SMILES	NS1 inh	Pf growth 96h	Pf growth 48h	CHX counter	Shiga toxin inh	Giardia FBPA inh
O=C(O)c1cc(N2C(=O)CCC2=O)ccc1Cl	15%	-15%	6%	0	-3	2%
CCN(c1ccccc1)S(=O)(=O)c1ccc(OC)c(NC(=O)C2=NN(c3ccccc3)C(=O)CC2)c1	x	u	12µM*	x	x	x
O=C(CN1CCC(NC(=O)c2ccccc2)CC1)NCc1ccccc1F	-7%	5.9µM*	u	-3	0	1%
CC(CC(=O)NCCc1ccc(F)cc1)c1ccccc1 (stereo unspecified)	-7%	u	28%	25*	57	6%
CCOc1ccc(N=C2NC(=O)C(CC(=O)O)S2)cc1 (stereo unspecified)	-15%	160%	19%	11	25	-1%
CC1CCCC(C)N1C(=O)COC(=O)c1c[nH]c2ccccc12 (stereo unspecified)	x	-3%	19%	x	x	x
NC(=O)c1oc2ccccc2c1NC(=O)c1ccc([N+](=O)[O-])o1	-26%	-20%	9.3µM*	15	28*	1%
O=C(Cc1cccs1)N/N=C/C=C\c1ccco1	8%	180%	41%	12	-3	-30%
CC1(C)[C@@H]2CC[C@]1(CC(=O)O)[C@H](Cl)C2	-4%	x	x	x	x	x
C=CCNc1nc(Cl)nc(Nc2ccc(OC)cc2)n1	-7%	49%	u	22*	64*	-5%
COC(=O)c1[nH]c2ccccc2c1NC(=O)CN1CCN(Cc2ccc3c(c2)OCO3)CC1	6%	x	u	7	-4	11%
Clc1ccc(N2N=C(c3cccs3)CC2c2ccco2)cc1 (stereo unspecified)	2%	2.6µM*	39%	37*	7	-6%
O=C(NCCN1CCOCC1)c1cc(-c2ccc(F)cc2)nc2ccccc12	x	-14%	u	x	x	x
COc1ccc(OC)c(CNS(=O)(=O)c2c(C)nc3scc(C)n3c2=O)c1	-9%	-4%	10%	2	-11	6%
O=C(Nc1cccc2ccccc12)/C(=C/c1ccc([N+](=O)[O-])cc1)NC(=O)c1ccccc1	u	9.3µM*	u	1	-3	0%
CC1Cc2nc(SCC(=O)NCC3CCCO3)n(C)c(=O)c2S1 (stereo unspecified)	4%	-16%	u	-3	-5	4%
Cc1ccn2c(C(=O)N/N=C\c3cccs3)c(C)nc2c1	-7%	u	6%	16*	43	-1%
CCOc1cc(C(=O)N2CCN(c3ccccc3)CC2)cc(OCC)c1OCC	-23%	-5%	u	1	1	-15%
C/C(N)=C(/C#N)C(=O)COC(=O)c1cccc2ccccc12	6%	40%	58%	37*	95*	0%
COc1cc(NC(=O)C2CCN(c3cnccn3)CC2)cc(OC)c1OC	-3%	-21%	-12%	1	-4	x
COc1cc(-c2cc(=O)c3c(O)cc(O)cc3o2)ccc1O	-1%	13µM*	u	37*	39*	-2%
CCN(CC)CC(=O)Nc1ccc2c(c1)Nc1ccccc1CC2	-10%	-62%	u	21*	33*	u
COc1ccc(CNC(=O)[C@@H]2CCCN2C(=O)[C@@H]2Cc3ccccc3CN2C(=O)OC(C)(C)C)cc1	5%	u	u	2	10	x
COc1ccc(NC(=O)c2cccc3ccccc23)cc1	-10%	u	85%	20*	21	-3%
CCOC(=O)COc1cc(N)c(Cl)cc1Cl	x	31%	-28%	27*	15	-15%
SMILES	NS1 inh	Pf growth 96h	Pf growth 48h	CHX counter	Shiga toxin inh	Giardia FBPA inh
C/C(=N\NC(=O)c1c[nH]c2ccccc12)c1ccc(C)o1	-1%	0.93µM*	x	3	12	0%
Cc1ccccc1OCC(O)CNC1CCCC1 (stereo unspecified)	16%	u	u	3	x	-25%
CN(Cc1ccc(Cl)cc1Cl)C(=O)c1cc(=O)c2ccccc2o1	-23%	-14%	-8%	-1	24	2%
Cc1cc(C[n+]2ccccc2)c2nsnc2c1	-6%	x	2.1µM*	-1	-3	-8%
O=C(Nc1nc2ccccc2n1CCN1CCOCC1)c1ccc(Cl)cc1	2%	u	13µM*	12*	50*	-17%
CCOC(=O)c1ccc(N2CSC3=C(C#N)C(c4ccc(OC)cc4OC)CC(=O)N3C2)cc1 (stereo unspecified)	-30%	u	x	-3	49	u
O=C(Cc1ccccc1)Nc1ccc(NC(=S)NC(=O)c2ccccc2)cc1	6%	u	-11%	-3	20	x
CCCCC1CCC(C(=O)N(CCOC)c2c(N)n(CCCC)c(=O)[nH]c2=O)CC1 (stereo unspecified)	x	10%	u	x	x	x
CC(C)c1ccc2c(c1)CCC1C(C)(CN)CCCC21C (stereo unspecified)	8%	10µM*	u	-4	21	10%
O=C(N/N=C/c1cccs1)c1cc(-c2ccc3ccccc3c2)n[nH]1	16%	u	u	39*	54*	0%
O=C(c1cc(-c2cccnc2)nc2ccccc12)N1CCN(S(=O)(=O)c2cccs2)CC1	x	13µM*	12µM*	x	x	x
COc1ccc(CNC(=O)C(=O)NCC2OCCN2S(=O)(=O)c2ccc(C)cc2)cc1 (stereo unspecified)	17%	u	5%	-1	11	-1%
O=C(O)CC1(CC(=O)N2CCOCC2)CCCC1	-7%	13%	37%	-3	-12	-7%
CCNC(=O)C1Cc2ccccc2CN1S(=O)(=O)c1ccc(F)cc1 (stereo unspecified)	-68%	25%	0.83µM*	0	-3	4%
O=C(CCc1nnc2ccc(NCc3ccco3)nn12)Nc1ccc(F)cc1	15%	22%	-3%	4	22	x
CCc1nnc(SCC(=O)Nc2ccc(N3CCN(S(C)(=O)=O)CC3)cc2)o1	6%	u	30%	-7	-4	x
O=C(CN1C(=O)NC2(CCCC2)C1=O)Nc1cccc(Cl)c1	0%	15%	0%	-6	21	-4%
Cc1ccc2nc(-c3cccc(-c4nc5ccc(C)cc5o4)n3)oc2c1	2%	x	x	x	x	x
CCOC(=O)c1ccc2[nH]cc(C(C)=O)c(=O)c2c1	-4%	3%	4.7µM*	0	-1	0%
CC(=O)N1c2c(cc(Br)cc2S(=O)(=O)N2CCN(C(=O)c3ccco3)CC2)CC1C (stereo unspecified)	-2%	x	10µM*	-2	5	18%
CCC1CCC(C(=O)NC(CCSC)C(=O)NCCc2ccc(S(N)(=O)=O)cc2)CC1 (stereo unspecified)	-1%	16%	19%	6	-5	12%
